Screen size: about 420,000 compounds; about 50,000 (12%) were called active. Where a call stands in place of a potency, no number is given. About 26% were inconclusive and are not listed. Calls come from the whole dose curve; as a rule, active = well fitted inhibition curve with a large enough effect; inconclusive = small, poorly fitted or top-dose-only effect; inactive = flat fitted curve, though single readings scatter. The full list was thinned out, with actives kept by preference. Where a SMILES comes first, the peptide text is derived from it. The star is where a group is joined. Bz = O=C(c1ccccc1)*
Assay: qHTS for Inhibitors of human tyrosyl-DNA phosphodiesterase 1 (TDP1): qHTS in cells in presence of CPT; note: nearly all actives have a fitted effect of over 55% in size
Details: chicken DT40 Tdp1-/-;hTDP1 cells + 20 nM CPT, ATP luminescence, 48 h; series mostly up to 46.2 µM
In short: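 Cell growth measured by CellTiter-Glo luminescence after a minimum 48 h, 37 C compound exposure with 20 nM CPT in Tdp1-knockout DT40 cells stably expressing hTDP1, seeded 400/well; qHTS titration format.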
Potency is the fitted concentration of half-maximal effect.

Compound	Potency
CCOc1ccc(-n2c(SCC(=O)NCc3ccccc3)nc3n[nH]c(C)c3c2=N)cc1	9.2 µM (active)
O=S(=O)(NCCCN1CCOCC1)c1ccc(F)c(Cl)c1	inactive
CC1(C)CC(=O)C=C(c2ccc(Cl)c(C(F)(F)F)c2)C1	inactive
CCN(CC(=O)NCc1ccco1)S(=O)(=O)c1ccc(F)cc1	inactive
NC(=O)C1(Nc2ccccc2Cl)CCCC1	inactive
CCCCCC(=O)Nc1ccc(-c2cn3cccnc3n2)cc1	inactive
CCOC(=O)c1cc2n(c1N)-c1ccccc1C2=O	inactive
Cc1c(NC(=S)NCc2ccc(F)cc2)cccc1[N+](=O)[O-]	20.6 µM (active)
Cn1nnnc1SCCNCc1ccc(Cl)c(Cl)c1	inactive
Nn1c(SCC(=O)Nc2ccc3c(c2)CCC3)nnc1C1CC1	inactive
CC(Cc1cccs1)NC(=O)NC1CCCCC1 (stereo unspecified)	inactive
CC(=O)Oc1ccc(N(C(C)=O)S(=O)(=O)c2ccc3ccccc3c2)cc1Br	inactive
NS(=O)(=O)c1ccc(N2C(=O)C3C4CC(C(Br)C4Br)C3C2=O)cc1 (stereo unspecified)	inactive
O=[N+]([O-])c1ccc(N2CCN(S(=O)(=O)c3ccccc3)CC2)cc1N1CCc2ccccc2C1	inactive
COc1ccccc1CNC(=O)CCn1c(=O)c2ccccc2n(CC(=O)Nc2ccc(Br)cc2F)c1=O	23.1 µM (active)
CC(C)C(c1nnnn1C1CCCCC1)N1CCN(C(=O)c2ccco2)CC1 (stereo unspecified)	inactive
COc1ccc(NC(=O)Cn2ncn3c(cc4ccccc43)c2=O)c(OC)c1OC	inactive
COc1ccc(C(=O)Nc2ccc(C(=O)NCC3CCCO3)cc2)c(OC)c1OC (stereo unspecified)	inactive
CCN(CC(=O)NC(C)C)C(=O)c1cc(S(=O)(=O)N2CCCCC2)ccc1N1CCCCC1	inactive
OCCCNc1nccc(-c2cc(Nc3cccc(Cl)c3)ncn2)n1	1.16 µM (active)
O=C(CN1CCCCCC1)NCCN1C(=O)S/C(=C\c2ccccc2Cl)C1=O	inactive
CCC(=O)Nc1ccc(C(=O)CSc2nnc(CNc3ccc(Cl)cc3)o2)cc1OC	20.6 µM (active)
Cc1cc(C)c(S(=O)(=O)NN=C2c3ccccc3[C@H]3Cc4csc[n+]4[C@@H]23)c(C)c1	29.1 µM (active)

Compound	Potency
Cn1c(CCN2CCN(c3ccccn3)CC2)nc2cc(NS(=O)(=O)c3ccc(F)cc3)ccc21	16.4 µM (active)
COc1ccc(C)cc1S(=O)(=O)N(CC(=O)Nc1cccc([N+](=O)[O-])c1)c1ccc(C)cc1	18.4 µM (active)
Cc1cccc(C(=O)OCC(=O)Nc2ccc(F)cc2)c1	inactive
COc1ccc(-c2nc(N)sc2C2(O)C(=O)Nc3c(Br)cc(F)cc32)cc1OC (stereo unspecified)	inactive
O=C(NC(Cc1ccccc1)C(=O)N1CCCC1C(=O)O)c1ccccc1 (stereo not drawn) (Bz-Phe-Pro-OH; configuration not given here)	inactive
COc1cccc(NC(=O)CSc2cc(=O)n(C)c3ccc(Cl)cc23)c1	23.1 µM (active)
CCOc1ccc(-n2nc3ccc(NC(=O)c4ccc(OC)c(Cl)c4)cc3n2)cc1	inactive
S=c1[nH]nc(-c2ccc(Cl)cc2)n1CC1CCCO1 (stereo unspecified)	inactive
Cc1ccc(S(=O)(=O)N(CCc2ccccc2)c2ccc3c(c2)C2CC3CCN2C(=O)OCc2ccccc2)cc1 (stereo unspecified)	20.6 µM (active)
CCOc1ccc(/C=C(\C#N)c2nc3ccccc3c(=O)[nH]2)cc1OC	inactive
O=C1C=C(c2ccccc2)CCC1	inactive
COC(=O)c1c(NC(=O)c2cc(=O)c3c(C)cc(C)cc3o2)sc2c1CCCC2	inactive
Cc1ccccc1NC(=O)C1CCCN(C(=O)NCc2ccccc2)C1 (stereo unspecified)	inactive
CCCCN(CC)CCCNC(=O)c1nn(C)c2c1CS(=O)(=O)c1ccccc1-2	inactive
CCCCNS(=O)(=O)CCNCc1ccccc1OC	inactive
CC(C)OCCCNC(=O)c1ccc(C2SCC(=O)N2Cc2ccco2)cc1 (stereo unspecified)	inactive
Cc1cc(-c2ccc(/C=N/n3cnnc3)o2)c([N+](=O)[O-])cc1C	inactive
CC(=O)Nc1ccc(N2C(=O)C3C4C=CC(CC4)C3C2=O)cc1 (stereo unspecified)	inactive
COc1ccc2sc(-c3ccc(N(C)C)cc3)c(-c3ccc4cc[nH]c4c3)c2c1	inactive
CCCc1nc2c([nH]1)C(c1cccnc1)C(C#N)=C(N)O2 (stereo unspecified)	inactive
O=C(O)CN1CCN(C(c2ccccc2)c2ccccc2)CC1	inactive
CC(C)C(=O)Nc1nnc(SCC(=O)N2C(C)CCCC2C)s1 (stereo unspecified)	inactive
CC(=O)Nc1ccc2c3c(ccc([N+](=O)[O-])c13)CC2	inactive

Compound	Potency
CCN(CC(=O)Nc1c(F)cccc1F)C(=O)CN1c2cccc3cccc(c23)S1(=O)=O	inactive
c1ccc2sc(NN=C3CCCC3)nc2c1	inactive
CC(=O)NCCC(=O)Nc1nc(C)c(Cc2ccc3c(c2)OCO3)s1	inactive
O=C(C1=C[C@H](c2ccc(C(F)(F)F)cc2)C[C@H](OCc2ccc(CO)cc2)O1)N1CCN(Cc2ccccc2)CC1	23.1 µM (active)
COc1ccc(NC(=O)c2cc(-c3ccc(C)o3)nc3ccccc23)cc1	inactive
S=C(Nc1cccc(Br)c1)N1CCn2cccc2C1c1cccnc1 (stereo unspecified)	inactive
Clc1ccc(-c2csc(-c3ccncc3)n2)cc1	inactive
CCOc1cc(C(=O)Nc2c(C)ccc3nsnc23)cc(OCC)c1OCC	inactive
CC(=O)OCC(=O)C1(O)CCC2C3CC(C)C4=CC(=O)CCC4(C)C3C(O)CC21C (stereo unspecified)	inactive
O=C(NNC(=O)c1cccc(S(=O)(=O)Nc2ccc(Cl)cc2)c1)c1ccc(=O)[nH]c1	inactive
CCCCCc1ccc(-c2cn(Cc3ccc4ccccc4c3)nn2)cc1	inactive
Oc1ccc2ccccc2c1C=Nc1ccccc1	inactive
COc1ccc(S(=O)(=O)NCc2cccn2Cc2cccc(C)c2)cc1	inactive
CC(C)(C)c1ccc(C(=O)C[N+]2(C)CCCc3ccccc32)cc1 (stereo unspecified)	3.55 µM (active)
OCC1(CCOc2ccccc2)CCN(Cc2cn[nH]c2-c2ccccc2)CC1	inactive
CN(CC(=O)NCCN1CCOCC1)S(=O)(=O)c1ccc(F)cc1	inactive
CCc1cc2c(=O)c(-c3nc4ccccc4n3C)c(CCCC(=O)O)oc2cc1OC(=O)C(C)(C)C	inactive
COc1ccc(S(=O)(=O)Nc2cc(C)on2)cc1NC(C)=O	inactive
CN(C)NC(=O)C(NC(=O)c1ccc(N)cc1)C12CC3CC(CC(C3)C1)C2 (stereo unspecified)	inactive
Cc1ccc(-c2n[nH]c(=S)n2/N=C/c2cc3c(cc2[N+](=O)[O-])OCO3)cc1	inactive
COCCN(C(=O)C(C)C)c1nnc(-c2ccc(C(C)(C)C)cc2)s1	20.6 µM (active)
CCCCOP(=O)(c1ccc(N(C)C)cc1)C(O)c1cc(OC)ccc1OC (stereo unspecified)	inactive
COC(=O)CCCCC1=CCC2C(=O)C=C(O)C2C1 (stereo unspecified)	inactive

Compound	Potency
Cc1c(C(=O)NC2CCCCC2)oc2ccccc12	inactive
CC1(c2cccc(N)c2)OCCO1	inactive
Cc1ccc2c(Cl)c(C(=O)NCCCn3ccnc3)sc2c1	inactive
CCN1C(=NCc2ccc(OC)cc2)N[C@@H](CCc2ccccc2)[C@H](C(=O)NCc2ccc(OC)cc2)[C@H]1C	18.4 µM (active)
CC1=CCC2C(=O)N(c3cccc(C(=O)NC(C)c4ccccc4)c3)C(=O)C2C1 (stereo unspecified)	inactive
Cn1c(=O)cc(OCC(=O)N2CCN(c3ccccc3)CC2)c2ccccc21	inactive
COc1cc(OC)c(N2CC(C(=O)Nc3cc(Cl)ccc3N3CCOCC3)CC2=O)cc1Cl (stereo unspecified)	3.66 µM (active)
Cc1cc(C)cc(NC(=O)CCS(=O)(=O)c2cc3c4c(c2)CCN4C(=O)CC3)c1	inactive
O=C(CC1CCCCC1)NCc1ccco1	inactive
CCOCCOCCC(C(=O)O)P(=O)(c1ccccc1)c1ccccc1 (stereo unspecified)	inactive
O=C(CSc1nnc(CNC(=O)c2ccccc2)n1-c1ccc(F)cc1)Nc1ccccc1F	inactive
COc1ccc(NC(=O)CSc2nnc(C3CC3)n2C)cc1S(=O)(=O)N1CCCCC1	inactive
Cc1[nH]c2ccccc2c1C(=O)C(=O)N(C)c1ccccc1	inactive
COc1ccc(C(=O)NC2CCCc3c2cnn3-c2cccc(C)c2C)c(OC)n1 (stereo unspecified)	10.3 µM (active)
COc1ccc(CCn2c3c(c(=O)[nH]c2=S)CN(C(C)C)CN3)cc1OC	inactive
CC1(C(=O)Nc2cccc3cccnc23)CCN1C(=O)CCC1CCCC1 (stereo unspecified)	16.4 µM (active)
CCOC(=O)C1CCCN(C(=O)Cn2ncc3c(C)n(Cc4ccc(F)cc4)c(C)c3c2=O)C1 (stereo unspecified)	14.6 µM (active)
O=C(O)C#Cc1cccc2ccccc12	inactive
COc1ccc(CNC(=O)C2CCN(C(=O)c3ccccc3)CC2)cc1	inactive
CCn1c(SCc2ccccc2)nc2cc(OC)c(OC)cc2c1=O	inactive
Cc1ccc(S(=O)(=O)CCC(=O)OCc2ccccc2)cc1	inactive
Cc1ccc2nc(S(=O)(=O)O)[nH]c2c1	inactive
COc1ccc(/C=N/N(C)C2=NS(=O)(=O)c3ccccc32)cc1OC	inactive

Compound	Potency
CCCc1c(C(=O)Nc2ccc(F)cc2)cnn1-c1ccccc1	14.6 µM (active)
Cc1ccc(S(=O)(=O)NC(=O)Nc2nc(-c3ccc(F)c(F)c3)cs2)cc1	inactive
COc1ccc(NC(=O)C(=O)NCC(=O)Nc2cccc(C(F)(F)F)c2)cc1	inactive
O=S(=O)(Nc1ccccc1)c1ccc(NS(=O)(=O)c2cccs2)cc1	inactive
CCN(CC)C(=O)CSc1nc2ccccc2o1	inactive
O=C(COc1ccc(Cl)cc1)Nc1ccc2c(c1)OCO2	inactive
CCN(C(=O)Cn1c(=O)nc(-c2ccccc2)c2cc(Cl)ccc21)c1cccc(C)c1	inactive
COC(=O)CCCC1=CC2=C(c3ccccc3)C(=O)C(C)(OC(=O)C3CCCC3)C(=O)C2=CN1c1ccc(OC)cc1 (stereo unspecified)	20.6 µM (active)
COC(=O)CN1C(=O)[C@H]2[C@@H](/C=C/c3ccccc3)N3C(=O)CN(Cc4ccccc4)C(=O)[C@@]3(Cc3ccccc3)[C@H]2C1=O	inactive
Cc1ccc(C(=O)Nc2c(C#N)c(C)c(C)n2Cc2ccccc2)cc1	25.9 µM (active)
O=[N+]([O-])c1ccc(N=NNc2ccc([N+](=O)[O-])cc2)cc1	inactive
S=C(NNC(=S)NC1CC2C=CC1C2)NC1CC2C=CC1C2 (stereo unspecified)	inactive
CN1C(=O)CC(c2ccccc2)C1=O (stereo unspecified)	inactive
CCn1c2ccccc2c2nnc(SCC(=O)O)nc21	inactive
O=C(NCCc1ccc(Cl)cc1)c1cccc(N2CCCC2=O)c1	inactive
Cc1noc(C)c1S(=O)(=O)N(C)Cc1ccccc1	inactive
CCOc1ccc(N(C)S(=O)(=O)c2cc(-c3cnc(C)o3)ccc2OC)cc1	25.9 µM (active)
Cc1ncoc1C(=O)N1CCCC(C(=O)c2ccc3c4c(cccc24)CC3)C1 (stereo unspecified)	18.4 µM (active)
CCn1c(CC(=O)Nc2ccccc2)nnc1SCC(=O)N1CCOCC1	inactive
